In PubChem BioAssay (NCI):
Compounds without any hit were thinned out: in the full panel of roughly 83,000, 20% have a hit.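 Method: cells in 96-well plates; compound added at one concentration; 48 h incubation; percent growth measured; values under 10 scored active.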 Values without a mark were called inactive. Calls of active or inactive are those of the source.

How the values were obtained:
Assay in all cases: NCI-60 one-dose screen, 48 h (100 = growth as untreated, 0 = no growth, -100 = all killed)
Conditions in all cases: 10 µM unless noted
SK-MEL-2 melanoma = test system: SK-MEL-2 melanoma
EKVX NSCLC = test system: EKVX NSCLC
SN12C renal = test system: SN12C renal
UO-31 renal = test system: UO-31 renal
TK-10 renal = test system: TK-10 renal
ACHN renal = test system: ACHN renal
CAKI-1 renal = test system: CAKI-1 renal
A498 renal = test system: A498 renal
CCRF-CEM leukemia = test system: CCRF-CEM leukemia
MOLT-4 leukemia = test system: MOLT-4 leukemia

Row | Compound | growth (SK-MEL-2 melanoma) | growth (EKVX NSCLC) | growth (SN12C renal) | growth (UO-31 renal) | growth (TK-10 renal) | growth (ACHN renal) | growth (CAKI-1 renal) | growth (A498 renal) | growth (CCRF-CEM leukemia) | growth (MOLT-4 leukemia)
1 | CN(C)c1ccc(C(=O)c2ccc(N(C)C)c(N)c2)cc1N | 61.6% | 50.9% | 49.7% | 64.9% | 67.3% | 50.5% | 41% | 25% | 36.4% | 24.4%
2 | C/C(=C(/c1ccccc1)c1ccc(N2C(=O)c3cccc4c(NCc5ccccc5)ccc(c34)C2=O)cc1)c1ccccc1 | 107% | 75.3% | 92% | 68.8% | 145% | 94.8% | 84.5% | 107% | 89.1% | 88.9%
3 | Oc1cccc2ccc(N/N=C/c3cc(CN4CCCCC4)c(O)c4ncccc34)nc12 | -4.78% (active) | 20% | 17.6% | -19% (active) | 32.5% | -28.9% (active) | 6.88% (active) | 38.9% | 10.7% | 7.17% (active)
4 | O=C(Nc1ccc(/C=C2\SC(=O)N(Cc3ccc(OC(F)(F)F)cc3)C2=O)cc1)c1ccc(Cl)c([N+](=O)[O-])c1 | 92.6% | 91.1% | 81.6% | 67.9% | 98.5% | 89.3% | 85.7% | 82.2% | 77% | 78.4%
5 | O=C(O)/C(=C/c1ccc(O)cc1)c1ccccc1 | 105% | 105% | 96.9% | 68.9% | 98.3% | 101% | 104% | 93.2% | 94.5% | 97.5%
6 | Nc1c2c(nc3ccc(Cl)cc13)CC(c1ccc(O)cc1)CC2=O (stereo not given) | 61.3% | 29.8% | 58.7% | 60% | 81.5% | 49.4% | 48.3% | 86.5% | 43.4% | 46.9%
7 | CC/C(=N/NC(N)=O)c1ccccc1 | 115% | 91.5% | 106% | 86.4% | 105% | 108% | 94.7% | 105% | 94.2% | 98%
8 | O=C(NCN1C(=O)c2cccc3cccc(c23)C1=O)N1CCC(Cc2ccccc2)CC1 | 103% | 93.4% | 99.2% | 72.2% | 98% | 101% | 82.9% | -36% (active) | 79.9% | 84.7%
9 | COC(=O)[C@]12CC[C@@H](C)[C@H](C)[C@@H]1C1=CC[C@@H]3[C@@]4(C)C=C(O)C(=O)C(C)=C4CC[C@@]3(C)[C@]1(C)CC2 | 27% | 1.05% (active) | 18.9% | 34.3% | 14.6% | 22.4% | 33.4% | 81.5% | -26.2% (active) | -15.9% (active)
10 | COC(=O)[C@]12CC[C@@H](C)[C@H](C)[C@@H]1C1=CC[C@@H]3[C@@]4(C)C[C@@H](O)OC[C@](C)(C=O)C4C(=O)C[C@@]3(C)[C@]1(C)CC2 (stereo not given in full) | -22.4% (active) | 21% | 11.4% | 7.68% (active) | 9.25% (active) | 7.86% (active) | 7.25% (active) | -0.985% (active) | -7.54% (active) | -9.93% (active)
11 | C=C(C)[C@@H]1CC[C@]2(CN)CC[C@]3(C)[C@H](CC[C@@H]4[C@@](C)(CCCN)[C@H](C(=C)C)CC[C@]43C)[C@@H]12 | 107% | 102% | 82.5% | 63% | 119% | 99.1% | 75.5% | 88.7% | 66.6% | 57%
12 | Oc1ccc(CCC2CCCC(CCc3ccc(OCCF)cc3)N2)cc1 (stereo not given) | 104% | 105% | 89.6% | 72% | 96.7% | 99.8% | 89.2% | 96.9% | 88.3% | 76.2%
13 | COc1cc2ncnc(Nc3ccc(Oc4ccnc(C)c4)c(C)c3)c2cc1NC(=O)CC1CCSS1 (stereo not given) | -57.7% (active) | -1.66% (active) | 21.3% | -23.7% (active) | -68.6% (active) | 10.5% | 3.34% (active) | 66.8% | -30.8% (active) | -56.8% (active)
14 | Cc1ccc(C)c2c1CCC2C(C)C (stereo not given) | 110% | 102% | 98.6% | 88.5% | 95.6% | 97.3% | 95.8% | 110% | 93.5% | 86.4%
15 | Cc1ccc2c(c1)c(-c1nc(-c3c[nH]c4ncccc34)cs1)cn2C | 99.3% | 35.1% | 90.9% | 86.2% | 81.5% | 98.6% | 107% | 112% | 77.7% | 75.2%
16 | CC(C)c1cc(C(=O)O)c(O)c(C(C)C)c1.CC(C)c1cc(C(=O)O)c(O)c(C(C)C)c1.[Mn] | 118% | 102% | 101% | 85.5% | 106% | 103% | 100% | 126% | 95.1% | 99.2%
17 | CCC1C(=O)COC1=O (stereo not given) | 87% | 95.5% | 104% | 95.7% | 90.5% | 103% | 92.4% | 91.4% | 85.4% | 92.9%
18 | CCOC(=O)C/C(=C\c1ccccc1)C(C)=O | 89.3% | 102% | 105% | 99.3% | 96.3% | 107% | 94.5% | 114% | 90.3% | 93.8%
19 | O=S(=O)(NCCNc1cc(-c2cn(-c3ccccc3)nc2-c2cccc(O)c2)ccn1)c1ccc(Br)cc1 | 20.7% | 34.9% | 34.4% | 19.8% | 46.1% | 23.7% | 43.2% | 53.7% | 9.77% (active) | 8.59% (active)
20 | O=C1c2cccc3cccc(c23)C(=O)N1CC#Cc1ccc2c3c(cccc13)C(=O)N(CCN1CCNCC1)C2=O | 113% | 104% | 97.2% | 97.7% | 141% | 74.4% | 82.4% | 112% | 7.71% (active) | 6.74% (active)
21 | CC(=O)O[C@H]1CC[C@]2(C)[C@H]3C(=O)C=C4[C@@H]5C[C@](C)(C(=O)N6CCCNCC6)CC[C@]5(C)CC[C@@]4(C)[C@]3(C)CC[C@H]2C1(C)C | 96.2% | 54.8% | -82.1% (active) | -85.5% (active) | -14.3% (active) | -100% (active) | -99.3% (active) | 74.1% | -31.5% (active) | -23.6% (active)
22 | Cc1ccc(N(CC(=O)Nc2ccc(S(=O)(=O)N3CCC(N4CCCC4)CC3)cc2)S(=O)(=O)c2ccc(Cl)cc2)cc1 | 91.9% | 70.1% | -35.7% (active) | 38.1% | 112% | -38.4% (active) | 18.2% | 65.6% | 3.02% (active) | 2.28% (active)
23 | CC(C)=CCC[C@](C)(O)[C@H]1CC[C@]2(C)[C@@H]1CC[C@@H]1[C@@]3(C)C/C(=C/c4ccc(Br)cc4)C(=O)C(C)(C)[C@@H]3CC[C@]12C | 113% | 94.3% | 88% | 70.4% | 130% | 98.1% | 64.7% | 80.8% | 83.4% | 84.1%
24 | CCc1nnc(NC(=O)c2ccoc2COc2ccccc2)s1 | 54.3% | 58.2% | 55.7% | 60.7% | 108% | 64.8% | 41.9% | 59.2% | 39.3% | 25.3%
25 | CN1CCN(c2ccc3nc(-c4[nH]ncc4Nc4ncnc5c4OCCCN5)[nH]c3c2)CC1 | -56.1% (active) | -59.6% (active) | -59.5% (active) | -77.3% (active) | -62.7% (active) | -98.4% (active) | -86.2% (active) | -95.7% (active) | -25.7% (active) | -22.5% (active)
26 | COc1c(N)c2c(c([N+](=O)[O-])c1OC)C(=O)OC2 | 102% | 111% | 93.5% | 83.4% | 103% | 117% | 115% | 104% | 96.2% | 81.2%
